# Shown are actives, neighbours in structure and some others; about 3.5% of the full set was active somewhere.
# GPR151 ag: human GPR151 activation | PathHunter beta-arrestin GPR151 cells, luminescence | 650,000 tested, 1% active | activation, % at 11.2 µM | AID 1508602 | Q8TDV0; in the data active = activation above about 4.9%;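 also: 0% = median of compound wells and 100% = cells with positive control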
# Target sequence (Q8TDV0 whole entry, looked up): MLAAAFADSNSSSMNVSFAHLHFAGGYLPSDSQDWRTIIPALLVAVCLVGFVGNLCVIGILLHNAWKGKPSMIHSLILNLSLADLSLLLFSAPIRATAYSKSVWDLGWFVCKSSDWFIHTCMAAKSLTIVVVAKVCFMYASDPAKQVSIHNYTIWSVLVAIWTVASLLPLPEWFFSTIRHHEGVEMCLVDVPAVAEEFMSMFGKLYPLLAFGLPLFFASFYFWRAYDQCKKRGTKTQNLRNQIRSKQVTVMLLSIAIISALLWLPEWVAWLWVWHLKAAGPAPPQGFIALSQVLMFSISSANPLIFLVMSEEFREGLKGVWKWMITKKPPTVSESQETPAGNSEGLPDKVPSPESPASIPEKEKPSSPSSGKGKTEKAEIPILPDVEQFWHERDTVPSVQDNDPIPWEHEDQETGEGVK
# FBW7 activator: activators of human E3 ligase FBW7 | AlphaScreen FBW7–phospho-cyclin E peptide binding, activator screen | 650,000 tested, 0.13% active | AID 1259310 | normalized activity (activation), % at 26.1 µM; in the data active = normalized activity above about 1.9%;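 also: purified mutant Fbw7 with reduced substrate affinity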
# TEAD-YAP inh: TEAD-YAP interaction inhibition; HEK-TIYL cells, TEAD-Gal4/YAP UAS-luciferase luminescence; inhibition, % at 9.12 µM; 640,000 tested, 1.4% active; in the data active = inhibition above about 32%;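 also: 0% = median of test compound wells and 100% = reference inhibitor wells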
# MITF inh: inhibitors of human MITF; 650,000 tested, 0.91% active; inhibition, % at 2.6 µM; O75030; AlphaScreen MITF homodimerization, bead proximity signal; AID 1259374; in the data active = inhibition above about 50%;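 also: 0% = vehicle wells with protein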
# GPR151 conf act: human GPR151 activation, confirmation screen | GPR151 PathHunter beta-arrestin cells, luminescence, 90 min; % of EA-reagent control over plate median | 6,700 tested, under 10 active | shares compounds with GPR151 ag | activation, % at 11.2 µM;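 active = mean percent activation across replicates above the confirmation screen cutoff of 4.91%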
# GPR119 counter: GPR119 activation, counter-screen for GPR151 activators. shares compounds with GPR151 ag. GPR119 PathHunter beta-arrestin cells, luminescence, 90 min; 0 = compound-well median, 100 = enzyme-acceptor control. activation, % at 11.2 µM. 6,700 tested, 0.3% active. AID 1508611;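 active = mean percent activation in the counterscreen above 29.09%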;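 also: counterscreen on off-target GPR119 to flag nonselective hits from the GPR151 activator screen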
# * = called active by the depositor; . = no result shown.
SMILES,GPR151 ag,FBW7 activator,TEAD-YAP inh,MITF inh,GPR151 conf act,GPR119 counter
O=C(NC1CC1)c1cccc(Nc2ccc(-n3ccnc3)cc2)c1,6.2*,0,-1,7,1,-3
COc1cccc(CC2(CO)CCCN(Cc3cccc(OC)c3OC)C2)c1 (stereo not given),6.2*,0,6,12,0,-5
c1cc2c(cc1OCCNC1CCCC1)CCC2,6.5*,0,1,-44,0,-2
O=C(O)CN1C(=O)c2cccc3c(Cl)cc(Cl)c1c23,6.1*,0,0,-1,0,2
CN(Cc1cn(-c2ccccc2)nc1-c1ccc(Cl)cc1)C(=O)CCC(=O)O,5.6*,1,-10,18,-1,-6
CCC1CCCCN1C(=O)CSc1nc2nc(C)c(Cc3ccccc3C)c(C)n2n1 (stereo not given),5.2*,0,10,1,0,1
CC(NC(=O)C12CC3CC(CC(C3)C1)C2)C(=O)N1CCCC1 (stereo not given),3,1,0,22,.,.
COc1ccc(C2C(C#N)=C(N)Oc3n[nH]c(C)c32)c(OC)c1OC (stereo not given),0,0,-4,-6,.,.
COc1ccc(C(=O)NC(C)(C)CC(C)(C)C)cc1[N+](=O)[O-],6.6*,0,-10,11,0,0
O=C(/C=C/c1ccc(OCc2ccccc2)cc1)NCc1ccco1,8.0*,0,14,3,0,0
O=C(Cc1cccnc1)N[C@H](Cc1ccc(Cl)cc1)c1nc2ccc(-c3cn[nH]c3)cc2c(=O)[nH]1,5.5*,0,9,4,1,12
Cc1cc2cc3c(cc2n2c(=O)n(CCN(C)C)nc12)OCO3,0,0,-4,0,.,.
CCN1CCN(CC(=O)Nc2ccc(N3CCCCCC3)cc2)CC1,-1,0,-5,32,.,.
CCOC(=O)c1c(N)sc(C(=O)Nc2ccccc2C)c1C,-1,0,-17,-12,.,.
COc1ccc(CN2CCN(C(=O)c3cccs3)CC2)cc1OC,-2,0,1,37,.,.
CCOC(=O)N1CCN(C(=O)Nc2ccc(Cl)cc2Cl)CC1,5.1*,0,6,-29,0,-8
CC(C)(O)C#Cc1ccc(CN2CCN(CC(C)(C)C)C(CCO)C2)cc1 (stereo not given),2,0,6,-9,.,.
COc1ccc(-c2cc(=O)c3c(O)cc(OC)cc3o2)cc1,-6,0,-60,24,.,.
O=C(O)c1ccc(-c2cnc3ccc(NCCCO)nn23)cc1,0,0,0,12,.,.
CCSc1nc2c(c(=O)n(C)c(=O)n2C)n1Cc1c(F)cccc1Cl,5.2*,0,4,22,0,-1
Cn1c(=O)c2cc(C(=O)c3ccccc3O)cnc2n(C)c1=O,-1,0,-2,4,.,.
O=C(NCCCO)C(=O)NCC1OCCCN1S(=O)(=O)c1ccc(Cl)cc1 (stereo not given),9.5*,0,-9,-3,0,-6
O=C(Nc1ccc2oc(-c3cccc(Cl)c3Cl)nc2c1)c1cc([N+](=O)[O-])ccc1Cl,0,0,9,-2,.,.
CC(C)c1ccccc1OCCCNC(C)(C)C,7.1*,0,12,38,0,1
CCOC(=O)c1nn(CCO)c2c1CN(Cc1cccc(Cl)c1)CC2,10*,0,6,5,0,6
SMILES,GPR151 ag,FBW7 activator,TEAD-YAP inh,MITF inh,GPR151 conf act,GPR119 counter
COc1ccc(Nc2nc(N)nc(CN3C(=O)c4ccccc4C3=O)n2)cc1,6.9*,0,0,3,0,-2
Cc1nc(SCC(=O)c2ccc(Br)s2)nc(C)c1C,4,0,-3,-11,.,.
CCOC(=O)CCNC(=O)N1CCCC(N(C)CCc2ccccn2)C1 (stereo not given),5.4*,0,-3,-2,1,-2
CC(NC(=O)c1cc2c(=O)n3ccccc3nc2n(Cc2ccccc2)c1=N)c1ccccc1 (stereo not given),-1,0,0,-2,.,.
C=CCn1c(=NC(=O)C2=COCCO2)sc2cccc(OC)c21,-1,0,-10,6,.,.
O=[N+]([O-])c1ccc2c(c1)ONC(c1ccc(Cl)cc1)=N2,0,1,-33,6,.,.
O=C1C(=C2C/C(=N/O)c3ccccc32)C(=O)c2ccccc21,-1,0,6,10,.,.
CCN(CC)CCN1C(=O)c2ccccc2NC1c1ccc2c(c1)OCO2 (stereo not given),5.3*,0,3,8,0,11
COCCn1c(=NC(=O)CCS(=O)(=O)c2ccccc2)sc2cc(OC)ccc21,6.7*,0,1,2,0,6
CC(=O)Oc1ccc2c(=O)c(-c3nc4ccccc4s3)coc2c1C,-1,0,-9,1,.,.
C=CCNS(=O)(=O)c1cc(C(=O)Nc2ccc(OCC)cc2)ccc1F,5.7*,0,26,7,0,-1
CCOc1ccccc1Nc1nncc(=O)[nH]1,0,0,11,-3,.,.
CNC(=O)c1c(-c2ccc(C)cc2)nc2ccccn12,-1,0,-28,-3,.,.
Cc1cc(C)nc(NC(=O)Cc2ccc(F)cc2)n1,13*,0,-6,-1,0,-3
CCOC(=O)c1c(C)[nH]c(C(=O)C(C)Nc2cc(NC(C)=O)ccc2OC)c1C (stereo not given),-2,0,1,1,.,.
CCC(C)NCCOc1ccc([N+](=O)[O-])cc1 (stereo not given),6.6*,0,5,-14,0,6
OCCN1CCN(c2cc(-c3ccccc3F)nc(-c3cccnc3)n2)CC1,1,0,5,-5,.,.
CC1CCCN(C(=O)C2CCN(Cc3cccc4ccccc34)CC2)C1 (stereo not given),-2,1,14,28,.,.
CC1CN2C(=O)Cc3c(S(=O)(=O)Nc4ccc(F)cc4)ccc(c32)S1 (stereo not given),0,0,23,10,.,.
O=C(NNS(=O)(=O)c1cccc([N+](=O)[O-])c1)C(O)(c1ccccc1)c1ccccc1,2,0,6,-2,.,.
COc1ccccc1NCC(=O)N/N=C/c1cc(Br)ccc1O,9.8*,0,24,15,0,-18
O=C(Nc1nc(-c2ccc(F)cc2)cs1)c1cccc(Oc2ccccc2)c1,-1,1,-4,0,.,.
CC(=O)c1ccc(NC(=O)CSc2nc3cc(C)c(C)cc3[nH]2)cc1,-2,0,-11,0,.,.
CCC(Sc1nc2ccccc2c(=O)n1Cc1ccccc1OC)C(=O)NCc1cccnc1 (stereo not given),-1,0,-8,-2,.,.
CCc1ccc(OCCn2ccnc2)cc1,0,0,-2,31,.,.
CC(NC(=O)/C=C/c1ccco1)c1ccccc1 (stereo not given),5.1*,0,2,9,0,15
COC(=O)C1=C(C(=O)OC)[C@@H]2N(Cc3ccccc3)c3ccccc3[C@@]23C[C@@H](CO)N(C(=O)NC2CCCCC2)C3=N1,3,0,.,-2,.,.

# Screening data deposited in PubChem BioAssay by The Scripps Research Institute Molecular Screening Center.
